Records with an inconclusive call do not appear. This is one part of the list. The source made the active and inactive calls. Unless noted, calls come from the whole dose curve; as a rule, active = well fitted curve in the direction sought with a large enough effect; inconclusive = small, poorly fitted or top-dose-only effect, or another doubt; inactive = no such curve, though single readings can be large; an effect the other way counts as inactive or inconclusive.
Key:
[1] = Validation of Assay for Modulators of Lamin A Splicing (AID 1459; active = well fitted curve in the direction sought with a large enough effect in the signal ratio; the % refers to the signal ratio;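 note: cells exposed to compound for two days before reading; ratio rise marks activators and ratio drop marks inhibitors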)
Summary of the method: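 S3 HeLa cells stably expressing a lamin A-EGFP splicing minigene and DsRed2 were seeded at 600 cells/well in Opti-MEM with 2% FBS, pin-dosed, and incubated 48 hrs at 37 °C, 5% CO2. Laser-scanning cytometry (488 nm) gave GFP/RFP total intensity ratio.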

[2] = target: DNA repair nuclease/redox regulator APEX1 (Homo sapiens) (UniProt P27695); test: qHTS Validation Assay for Inhibitors of the Human Apurinic/apyrimidinic Endonuclease 1 (APE1) (AID 1705; note: potency is the fitted concentration of half-maximal effect)
Summary of the method: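 Human APE1 was preincubated with compound for 15 min at room temperature, then 50 nM (final) THF-abasic double-stranded DNA substrate bearing 5'-TAMRA and 3'-BHQ-2 was added. Incision-driven fluorescence rise (ex 525/em 598 nm) was read kinetically.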

[3] = Counterscreen for APE1 Inhibitors: Fluorescent Dye Displacement Validation Assay (AID 1707); note: potency is the fitted concentration of half-maximal effect
Summary of the method: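 Endpoint fluorescence read at 480 nm excitation / 540 nm emission; DNA-binding compounds lower signal by displacing 250 nM Thiazole Orange from 50 nM dsDNA containing a tetrahydrofuran abasic site, Tris-HCl pH7.5 buffer with NaCl and MgCl2.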

[4] = target: Endonuclease 4 (Escherichia coli (strain K12)) (UniProt P0A6C1); test: Counterscreen for APE1 Inhibitors: qHTS Validation Assay for Inhibitors of Endonuclease IV (AID 1708)
Summary of the method: (§1)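 Enzyme (2 nM) + compound, 15 min RT; add 50 nM TAMRA/BHQ-2 THF-site dsDNA; kinetic read ex525/em598, 3 reads/60 s; activity = read 3 − read 1. Buffer Tris pH 7.5, 50 mM NaCl, 2 mM MgCl2, DTT, Tween-20.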

[5] = qHTS for differential inhibitors of proliferation of Plasmodium falciparum line 3D7 (AID 1876); note: potency is the fitted concentration of half-maximal effect
[6] = qHTS for differential inhibitors of proliferation of Plasmodium falciparum line D10 (AID 1877);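 note: parasites grown with compound for 72 h before DNA staining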; note: potency is the fitted concentration of half-maximal effect
[7] = qHTS for differential inhibitors of proliferation of Plasmodium falciparum line Dd2 (AID 1882); details: Potency: Plasmodium falciparum Dd2 proliferation inhibition; note: nearly all actives have a fitted effect of over 65% in size; note: potency is the fitted concentration of half-maximal effect
Summary of the method: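 SYBR Green DNA fluorescence (ex 485, em 535 nm) after overnight lysis quantifies parasite growth; compound exposure lasted 72 h at 37 C on infected red cells at 2.5% hematocrit, 0.3% parasitemia (final). Artemisinin 0.29 uM and vehicle wells define normalization.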

[8] = qHTS for differential inhibitors of proliferation of Plasmodium falciparum line HB3 (AID 1886); details: Potency: Plasmodium falciparum HB3 proliferation inhibition;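 note: parasites grown with compound for 72 h before SYBR Green readout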; note: potency is the fitted concentration of half-maximal effect
[9] = qHTS Assay for Modulators of Human Peripheral Myelin Protein 22 (PMP22) Expression/Activity (AID 1967; active = well fitted curve in the direction sought with a large enough effect in the signal ratio; the % refers to the signal ratio)
Summary of the method: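 MSC80 mouse Schwann cells stably carrying Pmp22 promoter–green click beetle luciferase plus EF-alpha–red luciferase control were dosed for 24h at 37 °C. Dual-colour luminescence was filter-overlap corrected; %Activity came from green/red ratio versus untreated cells.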

[10] = target: Ferritin light chain (Equus caballus) (UniProt P02791); test: qHTS Validation Assay for Identification of Novel General Anesthetics (AID 2323); note: series mostly up to about 77 µM
Summary of the method: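 Competitive displacement of profluorescent 1-aminoanthracene (1-AMA, 50% saturated solution in PBS) from 10 uM horse-spleen apoferritin. Compounds incubated 10 min at room temperature; fluorescence read at 380 nm excitation/535 nm emission, normalized to free 1-AMA and complex, fitted with four-parameter Hill equation.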

[11] = target: ATP-dependent DNA helicase Q1 (Homo sapiens) (UniProt P46063); test: qHTS Validation Assay for Inhibitors of RecQ-Like Dna Helicase 1 (RECQ1) (AID 2353)
Summary of the method: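 RECQ1T1 50 nM; forked duplex (20 bp + 30-nt ss tails) 200 nM, ATP 2 mM final; pH 8.0, 2 mM MgCl2, 2.5 ug/ml poly(dI-dC); 15 min compound preincubation; discontinuous kinetic read over 2 h at RT.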

[12] = qHTS for differential inhibitors of proliferation of Plasmodium falciparum line 7G8 (AID 1815);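 note: parasite growth measured after three days of incubation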; note: potency is the fitted concentration of half-maximal effect
[13] = qHTS for differential inhibitors of proliferation of Plasmodium falciparum line GB4 (AID 1816); details: Potency: Plasmodium falciparum GB4 proliferation inhibition;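 note: parasite growth measured after 72 h incubation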; note: potency is the fitted concentration of half-maximal effect
[14] = qHTS for differential inhibitors of proliferation of Plasmodium falciparum line W2 (AID 1883); details: Potency: Plasmodium falciparum W2 proliferation inhibition;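 note: parasites grown with compound for 72 h before lysis and staining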; note: potency is the fitted concentration of half-maximal effect
[15] = Cytometric Cell-Based qHTS for Inhibitors of the mTORC1 Signaling Pathway in MEF (Tsc2-/-, p53-/-) Cells (AID 2660);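 note: Tsc2 and p53 null MEFs carrying empty vector with compound for 24 h; percent of cells above a phospho-rpS6 to PI ratio cutoff in each well; series mostly up to about 38 µM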
Summary of the method: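 Cells are plated, treated with compound for 24 hrs at 37 degree Celsius, then fixed, blocked and immunostained for phospho-rpS6 Ser235/236. Propidium iodide counterstain follows. Per-well % positive cells is derived from the PI-normalized phospho-S6 signal.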

[16] = High Content Imaging Cell-Based qHTS for Inhibitors of the mTORC1 Signaling Pathway in MEF (Tsc2-/-, p53-/-) Cells (AID 2666);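 note: percent of cells scored positive for phospho-rpS6 Ser235/236 immunostaining by imaging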
Summary of the method: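 Inhibition of rpS6 phosphorylation is measured by immunofluorescence imaging in empty-vector Tsc2-/-, p53-/- mouse embryonic fibroblasts after 24 hrs compound exposure at 37 degree Celsius. Results are reported as % positive cells per well.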

[17] = target: RecQ-like DNA helicase BLM (Homo sapiens) (UniProt P54132); test: qHTS Validation Assay for Inhibitors of Bloom's syndrome helicase (BLM) (AID 2364)
Summary of the method: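 BLM 50 nM in 25 mM Tris-HCl pH 8.0, 5 mM NaCl, 2 mM MgCl2, 1 mM DTT, 0.01% Tween-20, 2.5 ug/ml poly(dI-dC); 15 min cpd preinc, RT. Start: 200 nM forked DNA + 2 mM ATP (final). TAMRA read, 2 reads 2 h apart.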

[18] = target: Endonuclease 4 (Escherichia coli (strain K12)) (UniProt P0A6C1); test: Counterscreen for APE1 Inhibitors: qHTS Assay for Inhibitors of Endonuclease IV (AID 2565); note: potency is the fitted concentration of half-maximal effect
Summary of the method: as §1

[19] = target: DNA repair nuclease/redox regulator APEX1 (Homo sapiens) (UniProt P27695); test: Confirmation qHTS Assay for Inhibitors of the Human Apurinic/apyrimidinic Endonuclease 1 (APE1) (AID 2572); note: potency is the fitted concentration of half-maximal effect; nearly all actives have a fitted effect of over 30% in size
Summary of the method: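 Confirmation qHTS in dose-response format: APE1 exposed to compound 15 min at RT, then reaction started with 50 nM final TAMRA/BHQ-2 abasic substrate. Three fluorescence reads 60 s apart; endpoint minus initial read gives progress.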

Measured: Potency

DNA repair nuclease/redox regulator APEX1 (Homo sapiens), sequence (P27695 whole entry, looked up): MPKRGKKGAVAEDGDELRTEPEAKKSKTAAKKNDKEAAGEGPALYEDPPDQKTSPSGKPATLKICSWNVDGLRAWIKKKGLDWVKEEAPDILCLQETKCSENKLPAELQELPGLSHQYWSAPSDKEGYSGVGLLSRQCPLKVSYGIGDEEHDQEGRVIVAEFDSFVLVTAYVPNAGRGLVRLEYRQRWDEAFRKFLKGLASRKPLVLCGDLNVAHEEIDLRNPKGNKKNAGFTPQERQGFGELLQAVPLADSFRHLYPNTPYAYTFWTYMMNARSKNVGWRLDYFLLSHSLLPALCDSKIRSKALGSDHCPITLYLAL
Ferritin light chain (Equus caballus), sequence (P02791 2-175 limits assumed): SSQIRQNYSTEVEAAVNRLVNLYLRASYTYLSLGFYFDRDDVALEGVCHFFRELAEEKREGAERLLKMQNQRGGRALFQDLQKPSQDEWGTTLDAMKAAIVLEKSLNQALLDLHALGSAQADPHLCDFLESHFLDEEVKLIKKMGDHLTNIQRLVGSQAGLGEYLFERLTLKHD
ATP-dependent DNA helicase Q1 (Homo sapiens), sequence (P46063 whole entry, looked up): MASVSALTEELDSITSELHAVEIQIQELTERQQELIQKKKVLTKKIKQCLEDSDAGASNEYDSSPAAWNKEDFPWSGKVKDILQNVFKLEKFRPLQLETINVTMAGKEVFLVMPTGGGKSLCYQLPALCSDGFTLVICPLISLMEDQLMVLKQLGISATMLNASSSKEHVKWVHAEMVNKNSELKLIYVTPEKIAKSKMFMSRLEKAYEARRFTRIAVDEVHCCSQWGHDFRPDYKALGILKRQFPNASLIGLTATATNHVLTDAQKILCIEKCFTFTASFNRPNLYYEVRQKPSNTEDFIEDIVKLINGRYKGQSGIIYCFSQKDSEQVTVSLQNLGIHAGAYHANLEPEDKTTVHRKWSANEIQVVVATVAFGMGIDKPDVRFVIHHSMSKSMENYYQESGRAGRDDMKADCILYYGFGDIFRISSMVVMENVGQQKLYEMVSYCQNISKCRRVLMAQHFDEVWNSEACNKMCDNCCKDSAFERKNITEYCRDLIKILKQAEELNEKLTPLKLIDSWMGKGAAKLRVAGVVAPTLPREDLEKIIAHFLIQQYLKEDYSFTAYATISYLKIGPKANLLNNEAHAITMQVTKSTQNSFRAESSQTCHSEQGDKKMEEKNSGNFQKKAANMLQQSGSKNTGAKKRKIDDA
RecQ-like DNA helicase BLM (Homo sapiens), sequence (P54132 whole entry, looked up): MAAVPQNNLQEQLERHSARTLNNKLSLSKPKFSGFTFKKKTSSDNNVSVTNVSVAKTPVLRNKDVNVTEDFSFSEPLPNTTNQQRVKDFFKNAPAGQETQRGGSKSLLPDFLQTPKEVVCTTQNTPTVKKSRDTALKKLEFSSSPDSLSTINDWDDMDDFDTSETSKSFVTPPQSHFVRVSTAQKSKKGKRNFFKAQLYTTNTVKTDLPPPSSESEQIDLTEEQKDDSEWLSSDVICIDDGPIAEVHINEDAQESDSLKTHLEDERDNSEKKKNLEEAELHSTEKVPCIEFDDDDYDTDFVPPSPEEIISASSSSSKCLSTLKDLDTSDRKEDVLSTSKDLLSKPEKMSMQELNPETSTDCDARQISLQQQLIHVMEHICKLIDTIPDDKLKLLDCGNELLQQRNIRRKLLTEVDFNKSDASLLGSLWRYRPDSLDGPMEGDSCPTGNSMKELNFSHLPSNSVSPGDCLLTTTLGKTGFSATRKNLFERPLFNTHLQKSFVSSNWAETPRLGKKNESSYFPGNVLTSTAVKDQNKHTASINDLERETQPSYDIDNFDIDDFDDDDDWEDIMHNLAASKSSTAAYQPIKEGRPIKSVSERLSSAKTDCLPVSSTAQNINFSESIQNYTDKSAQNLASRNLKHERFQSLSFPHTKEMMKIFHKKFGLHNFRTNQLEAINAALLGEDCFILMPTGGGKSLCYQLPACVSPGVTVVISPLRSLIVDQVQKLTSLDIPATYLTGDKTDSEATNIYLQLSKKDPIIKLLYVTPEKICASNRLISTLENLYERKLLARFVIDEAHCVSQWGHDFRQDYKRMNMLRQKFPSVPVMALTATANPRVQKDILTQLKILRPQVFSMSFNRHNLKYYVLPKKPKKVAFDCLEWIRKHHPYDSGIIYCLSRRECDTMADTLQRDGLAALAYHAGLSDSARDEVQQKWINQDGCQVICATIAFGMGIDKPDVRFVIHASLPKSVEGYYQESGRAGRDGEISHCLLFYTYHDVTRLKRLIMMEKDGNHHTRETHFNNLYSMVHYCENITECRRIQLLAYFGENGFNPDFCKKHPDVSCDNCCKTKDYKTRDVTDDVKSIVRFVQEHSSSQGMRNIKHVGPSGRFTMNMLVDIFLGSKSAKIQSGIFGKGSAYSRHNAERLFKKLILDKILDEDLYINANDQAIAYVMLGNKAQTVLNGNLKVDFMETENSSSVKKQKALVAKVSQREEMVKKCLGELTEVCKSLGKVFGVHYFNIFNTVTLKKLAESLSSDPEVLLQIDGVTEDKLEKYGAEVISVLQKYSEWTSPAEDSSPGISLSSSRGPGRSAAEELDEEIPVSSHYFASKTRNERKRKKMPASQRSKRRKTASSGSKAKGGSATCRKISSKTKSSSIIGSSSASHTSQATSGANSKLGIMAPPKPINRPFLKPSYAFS

CC(C)(C)NCC(O)COc1nsnc1N1CCOCC1 (centres undefined)
not listed: [12] | [13] | [14] | [15] | [16] | [17] | [18] | [19]
inactive: all other assays above

O=C(O)[C@@H]1C[C@H](C(=O)O)N1
not listed: [9] | [17] | [18] | [19]
inactive: all other assays above

COC(=O)c1c(C)[nH]c(C)c1C(=O)c1ccccc1Cc1ccccc1
inactive: [1] | [2] | [3] | [11] | [15] | [16]
active: [12] 7.94 µM | [13] 7.94 µM | [5] 8.91 µM | [6] 14.1 µM | [14] 8.91 µM | [8] 12.6 µM

N=C(N)SCCc1ccc(CCSC(=N)N)cc1
active: [14] 11.2 µM
not listed: [6] | [12] | [13] | [17] | [18] | [19]
inactive: all other assays above

C[N+](C)(CCCCCC[N+](C)(C)CCCN1C(=O)c2cccc3cccc(c23)C1=O)CCCN1C(=O)c2cccc3cccc(c23)C1=O
inactive: [1] | [4] | [9] | [11] | [17] | [15] | [16]
active: [2] 3.55 µM | [3] 5.62 µM | [12] 0.794 µM | [13] 0.316 µM | [5] 0.0631 µM | [6] 0.631 µM | [7] 2.24 µM | [14] 0.631 µM | [8] 0.562 µM | [18] 3.55 µM | [19] 4.47 µM

— PubChem BioAssay (NCATS)
